High-throughput results (PubChem)
The sample as a whole holds a higher share of hits than the screen did.
TDP-43 rescue: rescues yeast from TDP-43 toxicity; actives 0.45% (n = 45,000); Potency, µM (doses to about 46.1 µM), hits mostly activators; yeast TDP-43 toxicity rescue, BacTiter-Glo growth, 24 h; AID 1347073; active = well fitted activation curve with a large enough effect; also: 0% is about no effect; nearly all actives have a fitted effect of over 55% in size
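TDP-43-expressing yeast, pregrown in raffinose, seeded at OD600 0.02 in galactose medium with compound for 24 hr at 30 deg C. Growth read by BacTiter-Glo luminescence, so rescue of toxicity appears as activation.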
The depositor's hits bear a star. Potency is read from the fitted curve at half-maximal effect.

`COc1ccccc1C(=O)Nc1cccc(NC(=O)c2ccccc2C)c1` gave TDP-43 rescue 14µM*.
For O=C(N/N=C/c1ccc(O)c(O)c1)NC12CC3CC(CC(C3)C1)C2 the results were TDP-43 rescue inactive.
Screening CC(C)CC1(C)NC(=O)N(CC(=O)Nc2ccccc2Br)C1=O (configuration not stated) returned TDP-43 rescue inactive.
Screening O=C(O)c1ccccc1C(=O)Nc1ccc(Oc2ccc3ccccc3c2)cc1 returned TDP-43 rescue 22µM*.
For NC(c1ccccc1)c1csc(Nc2ccc(C(=O)NCCCO)cn2)n1 (configuration not stated) the results were TDP-43 rescue inactive.
O=C(NCc1ccc(F)cc1)c1cc(C2CCCCN2C(=O)OCCF)on1 (configuration not stated) was read as TDP-43 rescue inactive.
CC(=O)OC[C@@H]1CN(Cc2ccccc2)C[C@H](n2cnc3c(NCC(C)C)ncnc32)O1 was read as TDP-43 rescue inactive.
`Cc1c(Cl)cccc1NC(=S)NCC(c1cccnc1)N(C)C` (configuration not stated) gave TDP-43 rescue inactive.
Screening COc1cccc(C(C)(O)c2nc(-c3cncnc3)cs2)c1 (configuration not stated) returned TDP-43 rescue inactive.
`CCn1c(CCl)nc2cc(S(=O)(=O)N3CCOCC3)ccc21` gave TDP-43 rescue inactive.
Screening O=[N+]([O-])c1ccccc1S(=O)(=O)NCc1ccco1 returned TDP-43 rescue inactive.
Cc1cc(C)c(S(=O)(=O)N2CCN(C(=O)c3cc4ccccc4o3)CC2)c(C)c1 was read as TDP-43 rescue inactive.
`O=C(CCl)N=c1sccn1Cc1ccc(Cl)cc1Cl` gave TDP-43 rescue 20µM*.
For CC(NS(=O)(=O)c1ccc2c(c1)OCCO2)c1ccccc1 (configuration not stated) the results were TDP-43 rescue inactive.
`CCS(=O)(=O)c1ncc(Cl)c(C(=O)N2CCN(c3ccc(OC)cc3)CC2)n1` gave TDP-43 rescue inactive.
Screening CC(NC(=O)C(C)N1c2cccc3cccc(c23)S1(=O)=O)c1ccccc1 (configuration not stated) returned TDP-43 rescue inactive.
O=C(c1cccc([N+](=O)[O-])c1)c1ccc2c(c1)OCCOCCOCCO2 was read as TDP-43 rescue inactive.
`CC(=O)c1ccc2c(c1)OCCOCCOc1ccccc1OCCOCCO2` gave TDP-43 rescue 16µM*.
Screening COc1nc(Nc2cccc([N+](=O)[O-])c2)nc(OC)n1 returned TDP-43 rescue inactive.
`Cc1onc(-c2ccccc2)c1C(=O)N1CCN(S(=O)(=O)c2ccccc2Br)CC1` gave TDP-43 rescue inactive.
Screening Cc1cc(NC(=O)CSc2nc3ccccc3cc2C#N)no1 returned TDP-43 rescue inactive.
`CC(=C/c1ccco1)/C=N/NC(=O)c1nnn(-c2nonc2N)c1CN(C)C` gave TDP-43 rescue inactive.
Screening O=C(NCc1ccco1)c1ccc2sc([C@@H]3O[C@H](CO)[C@@H](O)[C@H]3O)nc2c1 returned TDP-43 rescue inactive.
`COC(=O)c1ccc(COc2ccc(/C=N/O)cc2OC)o1` gave TDP-43 rescue inactive.
For CN(C)c1ccc(C(=O)c2ccccc2C(=O)O)cc1[N+](=O)[O-] the results were TDP-43 rescue inactive.
`C=CCn1c(-c2cc(-c3ccc(C)cc3)nc3ccccc23)n[nH]c1=S` gave TDP-43 rescue 14µM*.
CC(=O)N1CCN(c2ccc(NC(=O)c3cccc(Cl)c3)cc2)CC1 was read as TDP-43 rescue inactive.
Screening CCOc1ccc(S(=O)(=O)NCC2CCCO2)cc1NC(=O)c1ccccc1F (configuration not stated) returned TDP-43 rescue inactive.
For COc1ccc(NC(=O)CCC(=O)c2cc(C)sc2C)cc1 the results were TDP-43 rescue inactive.
Screening COc1cccc(CN(C)C(=O)CSc2nc3ccccc3[nH]2)c1OC returned TDP-43 rescue inactive.
`CC(O)(c1ccc(F)c(F)c1)c1nc(-c2ccc(Cl)cc2)cs1` (configuration not stated) gave TDP-43 rescue inactive.
Screening COc1cccc(NC(=O)c2cccc(C)c2[N+](=O)[O-])c1 returned TDP-43 rescue inactive.
Screening CN(C)CCNc1nc(Oc2ccccc2)c2sccc2n1 returned TDP-43 rescue inactive.
O=C(c1cccc(C(F)(F)F)c1)C1CCCN(C(=O)/C=C/c2cnc[nH]2)C1 (configuration not stated) was read as TDP-43 rescue inactive.
`Cc1ccc(-c2csc3ncnc(NS(=O)(=O)c4ccc(Cl)cc4)c23)cc1` gave TDP-43 rescue inactive.
`CC12CC3CC(C)(C1)CC(C(=O)N1CCN(C(=O)C4CCCO4)CC1)(C3)C2` (configuration not stated) gave TDP-43 rescue inactive.
O=C(Nc1nc2ccc3ccccc3c2s1)c1ccc(N2CCCCC2)c([N+](=O)[O-])c1 was read as TDP-43 rescue inactive.
`Cc1ccc(C)c(NC(=O)Cn2cc(C(=O)C3CC3)c3ccccc32)c1` gave TDP-43 rescue inactive.
COc1cccc(CCc2nnc(CCC(=O)N3CCN(Cc4ccccn4)CC3)o2)c1 was read as TDP-43 rescue inactive.
COc1ccc(CNC(=O)CCSCc2ccccc2Cl)c(OC)c1 was read as TDP-43 rescue 14µM*.
COc1ccc(C(=O)NNC(=O)c2ccccc2[N+](=O)[O-])cc1 was read as TDP-43 rescue inactive.
COc1ccccc1CC(=O)Nc1nc(-c2ccc(F)c(F)c2)cs1 was read as TDP-43 rescue 13µM*.
For CN(Cc1ccc(F)cc1)C(=O)COc1ccccc1-c1ccccc1 the results were TDP-43 rescue 25µM*.
`CSc1nc2sc3c(c2c(=O)n1-c1ccc(C)cc1)CCCC3` gave TDP-43 rescue inactive.
For O=C(CSc1ncn[nH]1)NCCc1ccc(Cl)cc1Cl the results were TDP-43 rescue inactive.
`Fc1ccc(-c2csc(N3CCOCC3)n2)cc1` gave TDP-43 rescue inactive.
Screening CC(C)c1ccc(/C=C/C(=O)NCCC2=CCCCC2)cc1 returned TDP-43 rescue inactive.
CCN(CC)c1ccc(/C=C/C(=O)c2ccc(Br)cc2)cc1 was read as TDP-43 rescue inactive.
Screening CCOc1ccccc1C(=O)Nc1cc(-c2nc3cccnc3s2)ccc1C returned TDP-43 rescue inactive.
Screening S=C(NCC1CCCO1)NC1CCCC1 (configuration not stated) returned TDP-43 rescue inactive.
Screening C=CCn1c(-c2ccccc2OC)n[nH]c1=S returned TDP-43 rescue inactive.
For CC(C)CNC(=O)COc1ccccc1[N+](=O)[O-] the results were TDP-43 rescue inactive.
O=C(COC(=O)CCC(=O)c1ccc(Cl)cc1)NCc1ccc(F)cc1 was read as TDP-43 rescue inactive.
Screening O=C(O)c1ccccc1C(=O)Nc1ccc(S(=O)(=O)N2CCCC2)cc1 returned TDP-43 rescue inactive.
For NC(=S)N/N=C/c1ccc(-c2ccc(Cl)c(Cl)c2)o1 the results were TDP-43 rescue 11µM*.
Screening Cc1cccc(NC(=S)N2CCC(NC(=O)c3ccco3)CC2)c1 returned TDP-43 rescue inactive.
COc1c(OC(C)=O)ccc(/C=C/c2ccc3cccc(OCc4ccccc4)c3n2)c1[N+](=O)[O-] was read as TDP-43 rescue inactive.
Screening O=C(CNS(=O)(=O)c1ccccc1)Nc1ccc2c(c1)OCO2 returned TDP-43 rescue inactive.
COc1ccc(C(C)(O)c2nc(-c3csc4ccccc34)cs2)cc1 (configuration not stated) was read as TDP-43 rescue 18µM*.
